# Experimental data from PubChem BioAssay (EPA / NIEHS).
# Results filed as inconclusive are left out. Active and inactive are the calls of the source. How the source made its calls, unless noted: active means hit-call score of the fitted dose curve at least 0.9, where 1 is the maximum; inconclusive means response in the unintended direction; inactive means score below 0.9.
# Legend:
# [1] = target: Retinoic acid receptor RXR-alpha (Homo sapiens) (UniProt P19793); assay: ATG_RXRa_TRANS: Attagene TRANS-FACTORIAL HepG2 Assay for human Retinoid X Receptor alpha (RXRa) (AID 2283012)
# Outline: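 TRANS format reporting activity of exogenous RXRa-Gal4 chimera in transiently transfected HepG2, 24 h exposure. Reporter transcripts quantified by RT-PCR with capillary electrophoresis, with gain of signal scored relative to DMSO.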
# [2] = target: human Retinoid X Receptor beta (RXRb), RXRB (gene 6257) (UniProt P28702); assay: ATG_RXRb_TRANS: Attagene TRANS-FACTORIAL HepG2 Assay for human Retinoid X Receptor beta (RXRb) (AID 2283013)
# Outline: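 Readout is reporter transcript induction after 24 h dosing. It is measured by RT-PCR of total RNA followed by fluorescent capillary electrophoresis. HepG2 liver cells carry transfected multiple reporter units driven by an exogenous RXRb-Gal4 fusion; activity is relative to DMSO.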
# [3] = target: human Thyroid Receptor alpha (THRa1), THRA (gene 7067) (UniProt P10827); assay: ATG_THRa1_TRANS: Attagene TRANS-FACTORIAL HepG2 Assay for human Thyroid Receptor alpha (THRa1) (AID 2283014)
# Outline: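 HepG2 cells transiently transfected with multiplexed GAL4-UAS reporter units for exogenous chimeric THRa1-Gal4; reporter mRNA measured 24 h after dosing by RT-PCR, 6-FAM labelling, HpaI digestion and capillary electrophoresis. Gain-of-signal fitted versus DMSO baseline.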
# [4] = read-out: E-selectin (Homo sapiens) (UniProt P16581); assay: BSK_3C_Eselectin: BioMAP Diversity Plus: 3C Assay for Eselectin Biomarker Activity (AID 2283015; active means hit-call score of the fitted dose curve at least 0.9, where 1 is the maximum; inactive means score below 0.9;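 on outcome: cell surface E-selectin protein quantified by ELISA 24 h after dosing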); settings: primary human endothelial cells (HUVEC); actives raise or lower the signal
# Outline: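 Primary human umbilical vein endothelial cells (3C system) were dosed with chemical and cell-surface E-selectin measured by ELISA 24 h later. Bidirectional curve fitting used DMSO as negative control and baseline.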
# [5] = read-out: Interleukin-1 alpha (IL1a), IL1A (gene 3552); assay: BSK_BE3C_IL1a: BioMAP Diversity Plus: BE3C Assay for Interleukin-1 alpha (IL1a) Biomarker Activity (AID 2283016; active means hit-call score of the fitted dose curve at least 0.9, where 1 is the maximum; inactive means score below 0.9); settings: primary human bronchial epithelial cells; actives raise or lower the signal
# Outline: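 IL-1a measured by ELISA after 24 h treatment of human primary bronchial epithelial cells, with gain or loss of signal fitted versus DMSO. Parallel cultures stained with SRB gauge overt cytotoxicity.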
# [6] = read-out: Monocyte Chemoattractant Protein-1 (MCP1), CCL2 (gene 6347); assay: BSK_3C_MCP1: BioMAP Diversity Plus: 3C Assay for Monocyte Chemoattractant Protein-1 (MCP1) Biomarker Activity (AID 2283017; active means hit-call score of the fitted dose curve at least 0.9, where 1 is the maximum; inactive means score below 0.9); settings: primary human endothelial cells (HUVEC); actives raise or lower the signal
# Outline: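 Primary human umbilical vein endothelial cells (3C system) were exposed to test chemical for 24 h, after which MCP-1 was quantified by ELISA. Activity was fitted bidirectionally against DMSO as negative control and baseline.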
# [7] = read-out: Monocyte Chemoattractant Protein-1 (MCP1), CCL2 (gene 6347); assay: BSK_4H_MCP1: BioMAP Diversity Plus: 4H Assay for Monocyte Chemoattractant Protein-1 (MCP1) Biomarker Activity (AID 2283018; active means hit-call score of the fitted dose curve at least 0.9, where 1 is the maximum; inactive means score below 0.9); settings: primary human endothelial cells (HUVEC); actives raise or lower the signal
# Outline: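 ELISA of MCP-1 (CCL2) 24 h after chemical dosing of HUVEC in the BioMAP 4H system. Gain or loss versus DMSO fitted; parallel SRB staining (560 nm) tracked overt cytotoxicity.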
# [8] = read-out: Human Leukocyte Antigen - DR isotype (HLADR), HLA-DRA (gene 3122); assay: BSK_3C_HLADR: BioMAP Diversity Plus: 3C Assay for Human Leukocyte Antigen - DR isotype (HLADR) Biomarker Activity (AID 2283019; active means hit-call score of the fitted dose curve at least 0.9, where 1 is the maximum; inactive means score below 0.9;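 on outcome: ELISA of cell-surface HLA-DR on HUVEC 24 h after dosing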); settings: primary human endothelial cells (HUVEC); actives raise or lower the signal
# Outline: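 Primary human umbilical vein endothelial cells (3C system) were dosed with compound and cell-surface HLA-DR was quantified by ELISA at 24 h. Activity was fitted bidirectionally against DMSO as negative control and baseline.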
# [9] = read-out: Interleukin-8 (IL8), CXCL8 (gene 3576); assay: BSK_3C_IL8: BioMAP Diversity Plus: 3C Assay for Interleukin-8 (IL8) Biomarker Activity (AID 2283020; active means hit-call score of the fitted dose curve at least 0.9, where 1 is the maximum; inactive means score below 0.9); settings: primary human endothelial cells (HUVEC); actives raise or lower the signal
# Outline: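 IL-8 was measured by ELISA in HUVEC cultures 24 h after chemical dosing, with gain or loss of signal fitted relative to DMSO. Parallel SRB total-protein staining tracked overt cytotoxicity.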
# Chain of Retinoic acid receptor RXR-alpha (Homo sapiens) (P19793 whole entry, looked up, the tested form may be a part): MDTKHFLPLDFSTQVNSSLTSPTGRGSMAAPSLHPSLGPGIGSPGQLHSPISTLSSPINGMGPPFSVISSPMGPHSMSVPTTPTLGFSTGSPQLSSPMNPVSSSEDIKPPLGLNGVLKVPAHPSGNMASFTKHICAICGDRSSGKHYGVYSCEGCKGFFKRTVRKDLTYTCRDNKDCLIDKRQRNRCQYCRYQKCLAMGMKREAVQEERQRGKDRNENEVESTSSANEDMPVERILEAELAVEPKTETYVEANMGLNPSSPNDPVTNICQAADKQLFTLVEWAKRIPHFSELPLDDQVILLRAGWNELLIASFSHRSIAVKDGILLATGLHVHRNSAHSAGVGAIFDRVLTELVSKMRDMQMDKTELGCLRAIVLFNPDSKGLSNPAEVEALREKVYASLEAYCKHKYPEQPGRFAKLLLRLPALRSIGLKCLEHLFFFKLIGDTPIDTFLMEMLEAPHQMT
# Chain of E-selectin (Homo sapiens) (P16581 whole entry, looked up): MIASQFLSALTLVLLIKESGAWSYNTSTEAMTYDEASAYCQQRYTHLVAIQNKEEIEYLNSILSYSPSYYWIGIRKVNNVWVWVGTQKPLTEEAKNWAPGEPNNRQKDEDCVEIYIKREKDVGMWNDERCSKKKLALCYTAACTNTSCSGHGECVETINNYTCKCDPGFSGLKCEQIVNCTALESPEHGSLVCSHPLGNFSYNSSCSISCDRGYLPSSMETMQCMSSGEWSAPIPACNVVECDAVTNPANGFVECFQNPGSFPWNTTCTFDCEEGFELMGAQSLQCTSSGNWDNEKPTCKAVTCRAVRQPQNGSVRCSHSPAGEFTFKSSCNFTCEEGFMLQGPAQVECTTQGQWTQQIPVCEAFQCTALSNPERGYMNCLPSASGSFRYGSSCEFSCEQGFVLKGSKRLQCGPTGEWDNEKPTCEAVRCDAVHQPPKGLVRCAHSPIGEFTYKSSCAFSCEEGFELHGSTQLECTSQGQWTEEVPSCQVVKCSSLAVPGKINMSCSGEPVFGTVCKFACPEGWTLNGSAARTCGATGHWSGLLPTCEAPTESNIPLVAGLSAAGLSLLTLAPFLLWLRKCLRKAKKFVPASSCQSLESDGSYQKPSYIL
# Chain of human Retinoid X Receptor beta (RXRb), RXRB (gene 6257) (P28702 whole entry, looked up, the tested form may be a part): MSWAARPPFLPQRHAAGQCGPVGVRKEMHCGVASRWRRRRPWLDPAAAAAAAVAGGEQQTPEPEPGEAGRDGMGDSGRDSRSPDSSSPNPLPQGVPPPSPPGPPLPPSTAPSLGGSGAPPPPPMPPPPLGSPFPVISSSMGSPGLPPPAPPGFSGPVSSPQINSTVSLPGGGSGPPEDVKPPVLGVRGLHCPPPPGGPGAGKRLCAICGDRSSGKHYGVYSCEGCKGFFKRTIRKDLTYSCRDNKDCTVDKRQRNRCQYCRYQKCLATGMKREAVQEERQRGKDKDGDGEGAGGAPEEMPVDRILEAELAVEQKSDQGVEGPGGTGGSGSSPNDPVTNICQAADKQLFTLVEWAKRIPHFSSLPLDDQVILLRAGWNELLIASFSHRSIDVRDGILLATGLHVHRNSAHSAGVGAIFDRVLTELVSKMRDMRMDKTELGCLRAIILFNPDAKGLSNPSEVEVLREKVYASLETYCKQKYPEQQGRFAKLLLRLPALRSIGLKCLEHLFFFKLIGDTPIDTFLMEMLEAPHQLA
# Chain of human Thyroid Receptor alpha (THRa1), THRA (gene 7067) (P10827 whole entry, looked up, the tested form may be a part): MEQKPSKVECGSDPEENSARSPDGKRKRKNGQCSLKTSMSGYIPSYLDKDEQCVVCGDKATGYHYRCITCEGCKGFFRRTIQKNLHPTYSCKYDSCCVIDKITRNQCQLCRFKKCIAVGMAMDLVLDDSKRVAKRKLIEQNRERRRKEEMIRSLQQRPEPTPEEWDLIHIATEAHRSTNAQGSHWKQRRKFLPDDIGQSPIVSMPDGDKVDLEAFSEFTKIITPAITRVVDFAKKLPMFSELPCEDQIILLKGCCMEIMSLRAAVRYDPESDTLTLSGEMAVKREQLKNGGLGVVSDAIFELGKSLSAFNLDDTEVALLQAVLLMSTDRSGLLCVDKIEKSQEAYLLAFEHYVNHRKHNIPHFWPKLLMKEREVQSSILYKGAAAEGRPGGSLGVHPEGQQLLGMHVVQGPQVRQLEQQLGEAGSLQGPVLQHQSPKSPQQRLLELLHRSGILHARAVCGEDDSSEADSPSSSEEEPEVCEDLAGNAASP
smiles,measurement,setting,value
CC(=O)C=CC1C(C)=CCC(C)C1(C)C (configuration not stated),outcome,[1],inactive
same,AC50,[2],68.5 µM (active)
same,outcome,[3],inactive
C=CC(C)(CCC=C(C)C)OC(=O)CC(C)C (configuration not stated),outcome,[1],inactive
same,AC50,[2],30.5 µM (active)
same,outcome,[3],inactive
ON(Cc1ccccc1)Cc1ccccc1,outcome,[1],inactive
same,outcome,[2],inactive
same,outcome,[3],inactive
CCCCCCCCCCCCCCCC[N+](C)(C)CC,outcome,[1],inactive
same,AC50,[2],13 µM (active)
same,AC50,[3],12.1 µM (active)
same,AC50,[4],3.48 µM (active)
same,AC50,[5],7.31 µM (active)
same,AC50,[6],2.66 µM (active)
same,AC50,[7],0.845 µM (active)
same,AC50,[8],0.932 µM (active)
same,AC50,[9],3.73 µM (active)
O=C(Nc1ccccc1)c1ccccc1O,outcome,[1],inactive
same,outcome,[2],inactive
same,outcome,[3],inactive
CC(C)C1=CC2=CC[C@@H]3[C@](C)(CCC[C@@]3(C)C(=O)O)[C@H]2CC1,outcome,[1],inactive
same,outcome,[2],inactive
same,outcome,[3],inactive
O=C(Nc1ccccc1SSc1ccccc1NC(=O)c1ccccc1)c1ccccc1,outcome,[1],inactive
same,outcome,[2],inactive
same,outcome,[3],inactive
same,outcome,[4],inactive
same,outcome,[5],inactive
same,AC50,[6],8.27 µM (active)
same,AC50,[7],9.13 µM (active)
same,AC50,[8],10 µM (active)
same,outcome,[9],inactive
O=C1CCCCCCCCCCCCCCCO1,outcome,[1],inactive
same,AC50,[2],70.4 µM (active)
same,outcome,[3],inactive
OCCN(CCO)c1ccccc1,outcome,[1],inactive
same,outcome,[2],inactive
same,outcome,[3],inactive
CCC(C)OC(=O)c1ccc(O)cc1 (configuration not stated),outcome,[1],inactive
same,AC50,[2],70.8 µM (active)
same,outcome,[3],inactive
Nc1ccc(Oc2ccc(N)c(N)c2)cc1,outcome,[1],inactive
same,outcome,[2],inactive
same,outcome,[3],inactive
CC(C)(C)C1CCCCC1=O (configuration not stated),outcome,[1],inactive
same,AC50,[2],91.4 µM (active)
same,outcome,[3],inactive
CCCCCCCCc1ccc(Nc2ccc(CCCCCCCC)cc2)cc1,outcome,[1],inactive
same,outcome,[2],inactive
same,outcome,[3],inactive
same,outcome,[4],inactive
same,outcome,[5],inactive
same,outcome,[6],inactive
same,outcome,[7],inactive
same,outcome,[8],inactive
same,outcome,[9],inactive
CC=CC(F)(F)C(F)(F)C(F)(F)F,outcome,[1],inactive
same,outcome,[2],inactive
same,outcome,[3],inactive
CC(=O)c1ccc2c(c1)CCCC2,outcome,[1],inactive
same,AC50,[2],42.9 µM (active)
same,outcome,[3],inactive
CC(C)(C)c1ccc(-c2ccc(C(C)(C)C)cc2)cc1,outcome,[1],inactive
same,outcome,[2],inactive
same,outcome,[3],inactive
CN1C(=O)N(C)C(O)C1O (configuration not stated),outcome,[1],inactive
same,outcome,[2],inactive
same,outcome,[4],inactive
same,outcome,[5],inactive
same,outcome,[6],inactive
same,outcome,[7],inactive
same,outcome,[8],inactive
same,outcome,[9],inactive
Oc1ccc(Cl)cc1Cc1cc(Cl)ccc1O,outcome,[1],inactive
same,AC50,[2],6.46 µM (active)
same,outcome,[3],inactive
CCN(Cc1cccc(S(=O)(=O)O)c1)c1ccc(C(=C2C=CC(=[N+](CC)Cc3cccc(S(=O)(=O)[O-])c3)C=C2)c2ccccc2)cc1,outcome,[1],inactive
same,outcome,[2],inactive
same,outcome,[3],inactive
CC(CC=O)CCCC(C)(C)O (configuration not stated),outcome,[1],inactive
same,outcome,[2],inactive
same,outcome,[3],inactive
CC1(C)O[C@@H]2C[C@H]3[C@@H]4C[C@H](F)C5=CC(=O)CC[C@]5(C)[C@H]4[C@@H](O)C[C@]3(C)[C@]2(C(=O)CO)O1,outcome,[1],inactive
same,AC50,[2],31.8 µM (active)
same,outcome,[3],inactive
[Cl][Bi]([Cl])([c]1ccccc1)([c]1ccccc1)[c]1ccccc1,AC50,[1],5.6 µM (active)
same,AC50,[2],1.04 µM (active)
same,outcome,[3],inactive
CCCCCCCCCCCSCC(=O)O,outcome,[1],inactive
same,AC50,[2],11.5 µM (active)
same,outcome,[3],inactive
O=[N+]([O-])c1ccc(CO)cc1,outcome,[1],inactive
same,outcome,[2],inactive
same,outcome,[3],inactive
CC(=O)[C@@]1(O)CC[C@H]2[C@@H]3C[C@H](C)C4=CC(=O)C=C[C@]4(C)[C@@]3(F)[C@@H](O)C[C@@]21C,outcome,[1],inactive
same,outcome,[2],inactive
same,outcome,[3],inactive
N#[N+]c1ccc2c(S(=O)(=O)[O-])cccc2c1O,outcome,[1],inactive
same,outcome,[2],inactive
same,outcome,[3],inactive
same,outcome,[4],inactive
same,outcome,[5],inactive
same,outcome,[6],inactive
same,outcome,[7],inactive
same,outcome,[8],inactive
same,outcome,[9],inactive
O=C(O)Cc1c(Cl)ccc(Cl)c1Cl,outcome,[1],inactive
same,outcome,[3],inactive
Cc1ccc(C(C)c2ccc(C)c(C)c2)cc1C,outcome,[1],inactive
same,outcome,[2],inactive
same,outcome,[3],inactive
COCc1c(C(C)C)nc(C(C)C)c(/C=C/[C@@H](O)C[C@@H](O)CC(=O)O)c1-c1ccc(F)cc1,outcome,[1],inactive
same,outcome,[2],inactive
same,outcome,[5],inactive
same,AC50,[6],4.73 µM (active)
same,AC50,[7],0.00777 µM (active)
same,AC50,[8],0.106 µM (active)
same,AC50,[9],0.0685 µM (active)
CCOC(=O)Cc1cccc2ccccc12,outcome,[1],inactive
same,AC50,[2],89.4 µM (active)
same,outcome,[3],inactive
CCOc1ccc(N)c([N+](=O)[O-])c1,outcome,[1],inactive
same,outcome,[2],inactive
same,outcome,[3],inactive
CC(C)c1ccc2cc(C(C)C)ccc2c1,outcome,[1],inactive
same,AC50,[2],20.8 µM (active)
same,outcome,[3],inactive
CCCCCCCCC(=O)OCC,outcome,[1],inactive
same,outcome,[2],inactive
same,outcome,[3],inactive
CCCCCCCCCCC=CC#N,outcome,[1],inactive
same,AC50,[2],49.2 µM (active)
same,outcome,[3],inactive
CCCCCCCCCCCCCCCC[n+]1ccccc1,outcome,[2],inactive
CC(C)COC(=O)C=Cc1ccccc1,outcome,[1],inactive
same,outcome,[3],inactive
